From PubChem
The list is not random: actives were taken first. Their share in the collection is about 22%.
Cycloheximide cs – Cycloheximide Counterscreen for Small Molecule Inhibitors of Shiga Toxin | max response, % | cell reporter, cycloheximide protein synthesis inhibition counterscreen | 300,000 tested, 12% active | AID 2314, 2010; in the data active = max response mostly above about 13%, no sharp cut-off; inactive = mostly below about 14%; note: read at 38.3 µM for the half of the compounds with a filed dose
Pf growth 96h – Primary qHTS for delayed death inhibitors of the malarial parasite plastid, 96 hour incubation | P. falciparum luciferase reporter growth, 96 h | Potency, µM (top dose mostly 28.7 µM), hits mostly inhibitors | 320,000 tested, 6.9% active | AID 504834, 2011
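Erythrocytes infected with luciferase-expressing P. falciparum were dispensed at 2% hematocrit and 0.05% parasitemia (final), then incubated with compounds 96 hours at 37 C in 5% CO2. Luminescence after detection reagent addition reported growth.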
Pf growth 48h – Primary qHTS for delayed death inhibitors of the malarial parasite plastid, 48 hour incubation; AID 504832, 2011; P. falciparum luciferase growth in erythrocytes, 48 h; Potency, µM (titrated, usually from 28.7 µM), most hits filed as inhibitors; 310,000 tested, 5.9% active
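In quantitative HTS format, infected erythrocytes bearing luciferase-reporter parasites were treated for a single generation at 37 C. Luminescence after adding detection reagent served as the growth measure.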
Shiga toxin inh – A qHTS for Small Molecule Inhibitors of Shiga Toxin; 290,000 tested, 9.2% active; AID 2315, 2010; Vero cells, Shiga toxin protein synthesis inhibition reporter; inhibition, % at 38.7 µM; in the data active = inhibition mostly above about 28%, no sharp cut-off; inactive = mostly below about 43%
LmPK inhibitor – qHTS Assay for Inhibitors of Leishmania Mexicana Pyruvate Kinase (LmPK); Q27686; purified LmPK, Kinase-Glo ATP luminescence, 1 h; Potency, µM (doses to about 57.5 µM), most hits filed as inhibitors; 290,000 tested, 0.37% active
Target sequence (Q27686 whole entry, looked up): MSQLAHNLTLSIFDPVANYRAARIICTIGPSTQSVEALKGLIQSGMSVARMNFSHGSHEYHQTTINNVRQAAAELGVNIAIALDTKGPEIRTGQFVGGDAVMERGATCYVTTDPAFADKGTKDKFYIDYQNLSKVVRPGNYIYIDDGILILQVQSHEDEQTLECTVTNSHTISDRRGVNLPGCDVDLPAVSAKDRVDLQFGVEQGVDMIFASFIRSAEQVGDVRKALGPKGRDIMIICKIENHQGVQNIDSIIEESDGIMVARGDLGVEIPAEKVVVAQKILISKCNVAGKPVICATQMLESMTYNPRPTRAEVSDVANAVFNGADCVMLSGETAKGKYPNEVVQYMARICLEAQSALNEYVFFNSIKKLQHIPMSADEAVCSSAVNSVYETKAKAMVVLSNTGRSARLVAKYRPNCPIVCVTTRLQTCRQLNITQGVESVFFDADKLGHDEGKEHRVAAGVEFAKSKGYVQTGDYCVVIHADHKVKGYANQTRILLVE
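In 50 mM imidazole pH 7.2 with 7 mM MgCl2, LmPK (0.1 nM) turned over PEP (0.5 mM) and ADP (0.1 mM) for 1 h at room temperature. Luciferase read-out of ATP.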
Hits are given with their value; n = inactive; u = inconclusive; x = no result shown; [ ] = remark or other dose. Unless noted, calls come from the whole dose curve; as a rule, active = well fitted inhibition curve with a large enough effect; inconclusive = small, poorly fitted or top-dose-only effect, or another doubt; inactive = no such curve, though single readings can be large or run the other way.

SMILES	Cycloheximide cs	Pf growth 96h	Pf growth 48h	Shiga toxin inh	LmPK inhibitor
CC1CCCCN1C(=O)CN1C(=O)NC2(CCCCC2C)C1=O (configuration not stated)	x	n	u	x	x
O=C(CCc1nnc2n(Cc3ccc(F)cc3)c(=O)c3ccccc3n12)N1CCN(c2ccccn2)CC1	n	n	u	n	n
COC(=O)c1ccccc1S(=O)(=O)N1CCC(C(=O)N2CCC2)CC1	x	n	n	x	x
CC(C)[C@H](NS(=O)(=O)c1ccc(Cl)cc1)C(=O)OCC(=O)NCCN1C(=O)CSC1=O	n	n	n	n	n
COc1ccc(N(CC(=O)Nc2ccccc2F)S(=O)(=O)c2ccc(OC)c(OC)c2)cc1	n	u	n	x	n
CC(=O)Nc1ccc(/C=C/c2ccc3c([N+](=O)[O-])cccc3n2)cc1	33	n	n	70	n
CCOCC(=O)Nc1ccccc1C(=O)O	n	n	n	n	n
CCCCn1c(N)c(N(CC(C)C)C(=O)c2cc(-c3ccc(F)cc3)nc3ccccc23)c(=O)[nH]c1=O	x	u	12µM	x	x
COc1cc(C#Cc2c(-c3cncn3C)n(C)c3ccc(-c4ccc(OC)nc4)cc23)cc(OC)c1	x	0.0928µM	u	x	x
O=C(Nc1sc2c(c1C(=O)c1ccccc1)CCCC2)c1cccnc1	n	0.37µM	n	n	n
COc1ccc(C(=O)NC(NC(=O)c2ccc(OC)cc2)c2ccccc2F)cc1	n	n	n	n	n
N#C/C(=C\c1ccc(OCC(N)=O)cc1)S(=O)(=O)c1ccccc1	n	n	n	n	n
O=C(c1ccccn1)N1CCN(S(=O)(=O)c2ccccc2)CC1	n	n	n	n	n
Cc1cccc(OCC(O)Cn2c(=N)n(CCN3CCCCC3)c3ccccc32)c1 (configuration not stated)	n	2.62µM	2.94µM	n	n
CCC(/C=N/NC(=O)CCCCC(=O)N/N=C/C(CC)CC)CC	n	n	n	n	n
O=C(CSc1n[nH]c(-c2cccnc2)n1)Nc1ccccc1C(F)(F)F	n	n	n	n	n
CCCCOc1ccc(NC(=S)Nc2cc(C)nc(SCCCC)n2)cc1	n	u	n	n	n
O=C(CSc1nc(O)c(C2CCCCC2)c(=O)[nH]1)NCC1CCCO1 (configuration not stated)	29.0	n	u	66.3	n
CCN(CC)CCn1c(SCC(=O)Nc2ccc(F)cc2)nc2c(sc3ccccc32)c1=O	n	u	9.3µM	n	n
CCOc1cc(/C=C/c2ccc3cccc([N+](=O)[O-])c3n2)cc(Cl)c1O	11	u	9.3µM	n	n
COc1ccc(OC)c(C2C(C(C)=O)=C(O)C(=O)N2c2ccc(O)cc2)c1 (configuration not stated)	n	n	n	n	n
Cc1ccc(CNC(=O)/C=C/c2ccc(S(=O)(=O)NCc3ccco3)cc2)cc1	21.1	u	n	40.1	n
N=c1sccn1CC(=O)Nc1ccccc1Sc1ccccc1	n	n	n	n	n
Cc1ccc(SCc2nc(-c3cccnc3)no2)cc1	21	n	n	53	n
COc1cccc(OC)c1C(=O)NC(=O)Oc1c(F)cccc1F	n	n	n	n	n
SMILES	Cycloheximide cs	Pf growth 96h	Pf growth 48h	Shiga toxin inh	LmPK inhibitor
O=C(Nc1ccc(N2CCOCC2)cc1N1CCOCC1)c1ncoc1-c1cccc(F)c1	n	n	12µM	n	n
Nc1nonc1-n1nnc(C(=O)N/N=C/C=C/c2ccccc2)c1CSC1=NCCS1	16.7	u	u	43.1	n
CCCCN(C)S(=O)(=O)c1cc(Br)cc2c1N(C(=O)C1CC1)CC2	n	u	4.7µM	n	n
CNC(=O)c1c(NC(=O)c2ccco2)sc2c1CCCC2	29	n	n	n	n
COc1ccc(NC(=O)Nc2c(C)n(C)n(-c3ccccc3)c2=O)c(OC)c1	n	n	n	n	n
CN(CC(=O)Nc1ccccc1Cl)C(=O)COC(=O)CSc1ccc(Cl)cc1	x	n	n	x	x
Cc1ccc(CNC(=O)C2CCC(=O)N(CCCN3CCOCC3)C2)cc1 (configuration not stated)	n	u	n	n	n
COC(=O)c1c(-c2c(Cl)cccc2Cl)noc1NC(=O)NN1CCOCC1	n	1.3µM	13µM	n	n
CCCCCCC1/C(=N\NC(=O)c2ccccc2)CCC1C(=O)OC (configuration not stated)	35	n	x	80	n
c1cncc(-c2csc(-c3cccnc3)n2)c1	n	n	n	n	n
